Assay results from PubChem BioAssay (Tox21).
Records with an inconclusive call do not appear. The source made the active and inactive calls. The call rests on the fitted dose curve.

Columns and labels:
[1] = biological target: Acetylcholinesterase (Homo sapiens) (UniProt P22303); assay: Acetylcholinesterase (AChE) small molecule antagonists: colormetric cell-based qHTS assay (AID 1347395); further: nearly all actives have a fitted effect of over 30% in size
Procedure, shortened: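 After overnight attachment at 37 C, SH-SY5Y cells get 30 min compound exposure; detection cocktail (acetylthiocholine, DTNB) then incubates 90 min at 37 C, and absorbance reflects AChE-generated thiocholine.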

[2] = biological target: Acetylcholinesterase (Homo sapiens) (UniProt P22303); assay: Acetylcholinesterase (AChE) small molecule antagonists: enzyme-based qHTS assay (AID 1347397); details: Potency: AChE enzyme activity inhibition; outcome: AChE enzyme activity inhibition; further: nearly all actives have a fitted effect of over 55% in size
Procedure, shortened: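 rhAChE 50 mU/mL (dispensed) + cpd or DMSO, 30 min RT; add DTNB/acetylthiocholine cocktail, 10 min RT; colorimetric thiocholine readout. qHTS, 1536-well format.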

[3] = biological target: Acetylcholinesterase (Homo sapiens) (UniProt P22303); assay: Acetylcholinesterase (AChE) small molecule antagonists: fluorescence cell-based qHTS assay (AID 1347398); details: Potency: AChE activity; outcome: AChE activity; further: nearly all actives have a fitted effect of over 50% in size
Procedure, shortened: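 Read-out is Thiolite Green fluorescence at Ex/Em = 490/520 nm, formed by reaction with thiocholine released when cellular AChE in SH-SY5Y cells hydrolyzes acetylthiocholine. Compounds were preincubated 30 min at 37 C before substrate.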

[4] = biological target: Acetylcholinesterase (Homo sapiens) (UniProt P22303); assay: Acetylcholinesterase (AChE) small molecule antagonists: enzyme-based qHTS assay with human liver microsomes (AID 1347399); details: Potency: qHTS inhibition; outcome: qHTS inhibition; further: nearly all actives have a fitted effect of over 60% in size
Procedure, shortened: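 Recombinant human AChE (50 mU/mL in the enzyme mix) and human liver microsomes (0.25 mg/mL final) were preincubated with compound and NADPH (0.25 mg/mL final) for 30 min at 37 C. Acetylthiocholine/DTNB was then added; thiocholine was read colorimetrically after 10 min at room temperature.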

Measured: Potency

Sequence of Acetylcholinesterase (Homo sapiens) (P22303 whole entry, looked up): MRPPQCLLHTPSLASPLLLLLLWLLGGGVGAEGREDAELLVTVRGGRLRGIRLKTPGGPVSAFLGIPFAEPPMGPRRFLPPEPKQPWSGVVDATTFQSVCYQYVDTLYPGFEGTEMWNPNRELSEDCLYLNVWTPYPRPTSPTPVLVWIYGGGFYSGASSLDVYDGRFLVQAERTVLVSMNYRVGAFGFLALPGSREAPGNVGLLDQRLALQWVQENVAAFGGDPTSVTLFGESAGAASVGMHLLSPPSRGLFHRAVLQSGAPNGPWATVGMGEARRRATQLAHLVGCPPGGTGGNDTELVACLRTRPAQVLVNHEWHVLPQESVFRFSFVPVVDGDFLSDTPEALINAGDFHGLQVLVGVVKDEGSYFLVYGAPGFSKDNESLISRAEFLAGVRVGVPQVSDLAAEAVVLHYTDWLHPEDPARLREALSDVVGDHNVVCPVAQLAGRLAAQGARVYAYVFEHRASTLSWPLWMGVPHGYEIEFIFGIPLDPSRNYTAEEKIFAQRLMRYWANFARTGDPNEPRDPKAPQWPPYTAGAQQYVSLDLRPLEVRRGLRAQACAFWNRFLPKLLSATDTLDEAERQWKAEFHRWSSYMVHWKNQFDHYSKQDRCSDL

CC(=O)Nc1ncc([N+](=O)[O-])s1
inactive: all assays above

Cc1ccccc1C#N
inactive: all assays above

COC(=O)CCC(=O)O
inactive: all assays above

Brc1cc2ccccc2c2ccccc12
inactive: all assays above

CC(C)(O)c1ccccc1CC[C@@H](SCC1(CC(=O)O)CC1)c1cccc(/C=C/c2ccc3ccc(Cl)cc3n2)c1
inactive: all assays above

CC/C=C\CCCCCCCCCCOC(C)=O
inactive: all assays above

CC1CNCC(C)O1 (stereo unspecified)
inactive: all assays above

C#C[C@]1(OC(C)=O)CC[C@H]2[C@@H]3CCC4=C[C@@H](OC(C)=O)CC[C@@H]4[C@H]3CC[C@@]21C
inactive: all assays above

O=C(O)c1cccc(C(F)(F)F)c1
inactive: all assays above

COc1cc(OC)c2ccc(=O)oc2c1
inactive: all assays above

CCOC(=O)[C@H](CCc1ccccc1)N[C@@H](C)C(=O)N1Cc2cc(OC)c(OC)cc2C[C@H]1C(=O)O
inactive: all assays above

CCN(C(=O)N(CC)c1ccccc1)c1ccccc1
inactive: all assays above

N#Cc1ccc(C2CCCc3cncn32)cc1 (stereo unspecified)
inactive: all assays above

CO[Si](CCCNCCC[Si](OC)(OC)OC)(OC)OC
inactive: all assays above
